For seven compounds, Percent Effect results are on record in ChEMBL document CHEMBL3988442, “University of Dundee, Small-Polar-MMV Screening Library” (2021).

Common to all, as to design: scale not given: direction of the effect not stated beside the values
Assay [1] has as its target Protein translocase subunit SecA (Escherichia coli (strain K12)) (UniProt P10408). The experiment in a line: Assay to Identify E. coli SecA ATPase Inhibitors. To be noted: 30 µM. It is filed as functional.
Assay [2] has as its target T1, Ubiquitin-activating enzyme e1, putative (Leishmania donovani (strain BPK282A1)) (UniProt E9BSI1).
T1 sequence (whole entry): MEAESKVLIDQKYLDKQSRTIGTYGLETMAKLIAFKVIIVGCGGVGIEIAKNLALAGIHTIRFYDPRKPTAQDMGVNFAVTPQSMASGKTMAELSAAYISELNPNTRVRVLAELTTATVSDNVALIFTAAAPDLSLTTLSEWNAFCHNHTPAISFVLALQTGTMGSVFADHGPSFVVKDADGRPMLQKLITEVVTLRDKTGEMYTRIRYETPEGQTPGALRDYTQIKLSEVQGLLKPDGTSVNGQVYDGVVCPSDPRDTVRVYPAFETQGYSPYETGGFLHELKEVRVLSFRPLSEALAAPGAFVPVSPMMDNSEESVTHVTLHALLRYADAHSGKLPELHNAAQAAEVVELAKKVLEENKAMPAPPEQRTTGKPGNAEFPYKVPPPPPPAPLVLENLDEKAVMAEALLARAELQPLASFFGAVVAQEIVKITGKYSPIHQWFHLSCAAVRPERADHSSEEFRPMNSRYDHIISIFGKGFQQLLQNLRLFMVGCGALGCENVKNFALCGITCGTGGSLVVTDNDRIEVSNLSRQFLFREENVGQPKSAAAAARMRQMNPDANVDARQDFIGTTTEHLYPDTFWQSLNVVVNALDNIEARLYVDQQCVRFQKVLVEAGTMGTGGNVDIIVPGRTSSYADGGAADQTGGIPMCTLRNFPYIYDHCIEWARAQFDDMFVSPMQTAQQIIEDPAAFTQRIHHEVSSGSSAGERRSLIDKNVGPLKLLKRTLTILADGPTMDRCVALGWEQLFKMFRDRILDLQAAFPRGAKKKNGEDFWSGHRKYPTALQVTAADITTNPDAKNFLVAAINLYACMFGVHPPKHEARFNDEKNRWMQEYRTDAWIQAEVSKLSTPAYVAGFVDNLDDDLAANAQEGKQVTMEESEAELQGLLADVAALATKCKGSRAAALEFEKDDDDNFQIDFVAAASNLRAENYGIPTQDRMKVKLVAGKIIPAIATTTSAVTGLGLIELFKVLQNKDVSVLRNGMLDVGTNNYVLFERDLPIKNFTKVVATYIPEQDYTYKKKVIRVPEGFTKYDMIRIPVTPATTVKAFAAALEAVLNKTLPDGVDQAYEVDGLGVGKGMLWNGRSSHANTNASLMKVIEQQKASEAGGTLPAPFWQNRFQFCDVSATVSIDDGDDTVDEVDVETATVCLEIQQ
In words: Leishmania donovani Ubiquitin Activating Enzyme (LdE1). It is filed as functional. Conditions: 30 µM.

Assay [3] addresses Sialic acid-binding Ig-like lectin 9 (Homo sapiens) (UniProt Q9Y336). In words: Hs-Siglec9 ALPHAscreen SOP 20170721. To be noted: 10 µM.
The next assay relates to Trypanosoma cruzi. In words: Trypanosoma cruzi phosphomannomutase and mannose-1-phosphate guanylyltransferase assay. It is filed as functional. Conditions: 10 µM.
Assay [4] has as its target T2, Arginase-2, mitochondrial (Homo sapiens) (UniProt P78540).
T2 sequence (whole entry): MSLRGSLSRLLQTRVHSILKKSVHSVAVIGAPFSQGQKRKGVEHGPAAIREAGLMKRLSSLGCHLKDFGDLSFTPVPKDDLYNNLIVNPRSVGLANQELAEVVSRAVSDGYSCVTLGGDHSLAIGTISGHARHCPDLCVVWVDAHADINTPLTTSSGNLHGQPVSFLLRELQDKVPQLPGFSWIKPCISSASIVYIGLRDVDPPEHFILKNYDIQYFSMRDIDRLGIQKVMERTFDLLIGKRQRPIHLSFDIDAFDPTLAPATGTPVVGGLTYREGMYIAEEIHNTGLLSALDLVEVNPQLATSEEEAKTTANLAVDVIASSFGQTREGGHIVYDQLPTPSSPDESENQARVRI
The experiment in a line: in vitro enzyme assay to detect the production of urea directly proportional to the activity of Arginase II. Also: in the data most compounds retested in dose-response had high values. To be noted: 33.3 µM. It counts as functional.

The target in assay [5] is T3, Proteasome subunit beta (Trypanosoma cruzi) (UniProt O96673).
T3 sequence (whole entry): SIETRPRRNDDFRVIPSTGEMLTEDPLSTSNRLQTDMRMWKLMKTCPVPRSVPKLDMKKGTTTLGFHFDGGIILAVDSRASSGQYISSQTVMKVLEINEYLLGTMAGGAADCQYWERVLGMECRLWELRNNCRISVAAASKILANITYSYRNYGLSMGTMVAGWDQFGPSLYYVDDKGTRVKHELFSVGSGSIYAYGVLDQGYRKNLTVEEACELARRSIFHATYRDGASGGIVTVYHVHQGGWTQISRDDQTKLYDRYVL
The experiment in a line: Trypanosoma cruzi proteasome chymotrypsin-like activity (TcProtChymo) assay. Also: in the data most compounds retested in dose-response had high values. It counts as functional. Conditions: 9.37 µM.

For the next assay, the species on record is Homo sapiens. The experiment in a line: To identify inhibition of the IFN signalling (Jak-Stat) pathway via expression of an eGFP reporter gene under the control of an IFN-stimulated response element (ISRE) containing MxA promoter. It is filed as functional. Conditions: 30 µM.
Assay [6] has as its target T4, Tyrosyl-tRNA synthetase, putative (Trypanosoma cruzi (strain CL Brener)) (UniProt Q4DSP6).
T4 sequence (whole entry): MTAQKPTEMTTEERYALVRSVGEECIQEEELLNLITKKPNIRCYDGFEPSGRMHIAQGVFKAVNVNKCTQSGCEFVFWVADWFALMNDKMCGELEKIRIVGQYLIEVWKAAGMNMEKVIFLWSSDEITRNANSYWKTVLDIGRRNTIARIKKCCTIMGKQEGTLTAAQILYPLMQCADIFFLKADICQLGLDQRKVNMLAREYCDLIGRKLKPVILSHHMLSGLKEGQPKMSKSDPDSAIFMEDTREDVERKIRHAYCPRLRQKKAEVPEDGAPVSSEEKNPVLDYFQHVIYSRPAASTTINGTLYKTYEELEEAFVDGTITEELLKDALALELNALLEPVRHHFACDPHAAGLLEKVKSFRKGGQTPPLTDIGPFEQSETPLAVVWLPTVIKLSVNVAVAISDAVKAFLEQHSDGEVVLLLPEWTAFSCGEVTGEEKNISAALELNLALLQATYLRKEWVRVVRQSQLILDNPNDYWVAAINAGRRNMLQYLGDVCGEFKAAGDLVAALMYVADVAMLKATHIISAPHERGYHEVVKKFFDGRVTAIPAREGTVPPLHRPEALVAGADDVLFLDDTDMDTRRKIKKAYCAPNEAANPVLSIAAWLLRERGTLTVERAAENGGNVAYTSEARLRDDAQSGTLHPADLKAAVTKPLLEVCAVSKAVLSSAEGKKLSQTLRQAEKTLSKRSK
In words: Trypanosoma cruzi tyrosyl tRNA synthetase (TcYRS) _High Tyrosine SOP. Also: in the data most compounds retested in dose-response had high values. Conditions: 30 µM. It is filed as functional.

For assay [7], the target named is T4, Tyrosyl-tRNA synthetase, putative (Trypanosoma cruzi (strain CL Brener)). The experiment in a line: Trypanosoma cruzi tyrosyl tRNA synthetase (TcYRS) SOP. It counts as functional. To be noted: 30 µM.
For assay [8], the target named is Chromo domain-containing protein 1 (Saccharomyces cerevisiae (strain ATCC 204508 / S288c) (Baker's yeast)) (UniProt P32657). The experiment in a line: ScCHD-1 Enzyme Inhibition Assay. Also: in the data most compounds retested in dose-response had high values. It is filed as functional. Conditions: 30 µM.
Sequence of Chromo domain-containing protein 1 (Saccharomyces cerevisiae (strain ATCC 204508 / S288c) (Baker's yeast)) (P32657 whole entry, the tested form may be a part): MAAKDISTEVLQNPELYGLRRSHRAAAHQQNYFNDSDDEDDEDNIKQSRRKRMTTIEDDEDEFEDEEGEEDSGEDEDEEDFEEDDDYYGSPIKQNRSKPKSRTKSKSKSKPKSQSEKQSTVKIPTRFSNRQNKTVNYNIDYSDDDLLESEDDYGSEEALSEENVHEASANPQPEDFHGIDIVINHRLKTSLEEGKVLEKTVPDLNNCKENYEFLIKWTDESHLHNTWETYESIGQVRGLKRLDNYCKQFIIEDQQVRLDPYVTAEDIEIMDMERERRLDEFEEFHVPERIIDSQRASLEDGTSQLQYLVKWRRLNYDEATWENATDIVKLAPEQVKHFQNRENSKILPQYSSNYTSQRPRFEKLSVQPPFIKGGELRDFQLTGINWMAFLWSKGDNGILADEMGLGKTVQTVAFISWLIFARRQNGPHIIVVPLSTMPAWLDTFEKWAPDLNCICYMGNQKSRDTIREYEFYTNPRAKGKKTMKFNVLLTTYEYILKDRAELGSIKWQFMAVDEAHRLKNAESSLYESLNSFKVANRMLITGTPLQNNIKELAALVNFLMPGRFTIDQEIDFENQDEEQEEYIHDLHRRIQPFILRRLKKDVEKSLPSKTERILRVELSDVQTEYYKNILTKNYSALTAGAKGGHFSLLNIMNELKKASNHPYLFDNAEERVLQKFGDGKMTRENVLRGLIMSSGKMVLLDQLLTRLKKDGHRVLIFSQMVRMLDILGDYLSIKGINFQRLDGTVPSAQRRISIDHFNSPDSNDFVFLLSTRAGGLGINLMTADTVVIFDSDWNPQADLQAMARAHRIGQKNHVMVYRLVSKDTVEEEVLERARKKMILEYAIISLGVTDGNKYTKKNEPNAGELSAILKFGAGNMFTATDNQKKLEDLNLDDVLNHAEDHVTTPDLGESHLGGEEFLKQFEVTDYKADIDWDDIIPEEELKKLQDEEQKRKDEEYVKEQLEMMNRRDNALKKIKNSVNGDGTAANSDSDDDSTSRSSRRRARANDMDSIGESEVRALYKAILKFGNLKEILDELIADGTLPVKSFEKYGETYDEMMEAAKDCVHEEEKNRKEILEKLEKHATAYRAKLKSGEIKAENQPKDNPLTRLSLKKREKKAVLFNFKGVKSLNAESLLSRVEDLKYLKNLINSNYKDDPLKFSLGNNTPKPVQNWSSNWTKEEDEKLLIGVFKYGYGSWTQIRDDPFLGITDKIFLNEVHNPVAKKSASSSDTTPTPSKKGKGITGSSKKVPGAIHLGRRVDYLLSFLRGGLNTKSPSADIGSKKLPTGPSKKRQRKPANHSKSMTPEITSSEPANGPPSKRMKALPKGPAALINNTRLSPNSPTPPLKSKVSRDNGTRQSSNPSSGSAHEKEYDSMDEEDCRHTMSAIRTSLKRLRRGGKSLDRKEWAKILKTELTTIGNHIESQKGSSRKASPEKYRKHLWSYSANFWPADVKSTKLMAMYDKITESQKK

For some of these results: Potency and affinity values are given separately.

Sequence of Protein translocase subunit SecA (Escherichia coli (strain K12)) (P10408 whole entry): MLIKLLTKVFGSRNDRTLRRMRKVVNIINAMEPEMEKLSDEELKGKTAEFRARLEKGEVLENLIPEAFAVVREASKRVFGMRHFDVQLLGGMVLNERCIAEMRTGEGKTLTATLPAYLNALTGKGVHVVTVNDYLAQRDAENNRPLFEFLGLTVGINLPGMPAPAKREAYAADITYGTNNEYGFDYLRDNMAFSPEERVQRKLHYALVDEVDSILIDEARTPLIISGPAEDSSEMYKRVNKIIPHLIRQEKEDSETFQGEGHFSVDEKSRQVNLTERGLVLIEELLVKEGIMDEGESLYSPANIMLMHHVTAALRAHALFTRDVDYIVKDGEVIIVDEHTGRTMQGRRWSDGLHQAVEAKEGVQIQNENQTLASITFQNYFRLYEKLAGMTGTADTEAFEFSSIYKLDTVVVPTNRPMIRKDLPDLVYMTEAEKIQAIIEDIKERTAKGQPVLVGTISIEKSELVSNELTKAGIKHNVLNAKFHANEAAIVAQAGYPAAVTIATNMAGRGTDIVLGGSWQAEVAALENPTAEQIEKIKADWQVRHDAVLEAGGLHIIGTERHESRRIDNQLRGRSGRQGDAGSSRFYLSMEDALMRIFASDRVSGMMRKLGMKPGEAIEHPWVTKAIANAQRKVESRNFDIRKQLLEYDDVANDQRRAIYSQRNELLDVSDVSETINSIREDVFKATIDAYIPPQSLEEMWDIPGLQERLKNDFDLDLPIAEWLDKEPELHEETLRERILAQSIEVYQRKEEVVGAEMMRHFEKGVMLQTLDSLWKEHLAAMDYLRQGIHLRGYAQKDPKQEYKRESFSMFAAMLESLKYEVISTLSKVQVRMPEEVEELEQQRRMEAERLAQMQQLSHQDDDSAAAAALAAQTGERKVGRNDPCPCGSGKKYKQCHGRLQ
Sequence of Sialic acid-binding Ig-like lectin 9 (Homo sapiens) (Q9Y336 whole entry): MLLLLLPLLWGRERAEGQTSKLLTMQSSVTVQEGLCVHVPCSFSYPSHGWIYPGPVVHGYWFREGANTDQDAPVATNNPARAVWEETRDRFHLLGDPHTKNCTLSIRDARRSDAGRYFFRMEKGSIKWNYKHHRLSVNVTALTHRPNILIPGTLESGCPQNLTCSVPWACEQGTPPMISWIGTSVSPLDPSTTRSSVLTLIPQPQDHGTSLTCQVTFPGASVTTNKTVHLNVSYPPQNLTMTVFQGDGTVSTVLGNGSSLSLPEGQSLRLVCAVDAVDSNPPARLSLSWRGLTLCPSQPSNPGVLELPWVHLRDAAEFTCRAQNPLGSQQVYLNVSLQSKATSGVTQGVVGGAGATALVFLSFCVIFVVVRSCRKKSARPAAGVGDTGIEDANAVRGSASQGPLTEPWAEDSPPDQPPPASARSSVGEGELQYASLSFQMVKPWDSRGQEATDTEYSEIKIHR

In the case of `CC(C)c1nc(C2CCCN2Cc2ccn(C)c(=O)c2)no1` (stereo not given), the Percent Effect was -2.26% in assay [1]; 15.4% in assay [2]; 1.98% in assay [3]; -0.845% with Trypanosoma cruzi; 7.79% in [4]; 20.1% in [5]. Also, the Percent Effect in the assay listed under Homo sapiens was 17.1%; in assay [6], 6.22%; in assay [7] it was 18.1%; in assay [8], -2.67%.
`Cn1nc2c(cc1=O)CN(Cc1nc(C(C)(C)C)no1)CC2`: the Percent Effect is -2.61% in assay [1]; 29.3% in assay [2]; 6.04% in [3]; 1.41% in the assay on Trypanosoma cruzi; 4.88% in [4]; 6.19% in assay [5]. Moreover, the Percent Effect in the assay listed under Homo sapiens is 21.4%; in [6], 1.58%; in assay [7], 2.56%; in assay [8], -14.7%.
Consider `CC(CC#N)NC(=O)c1cc(Br)c2c(c1)OCCO2` (stereo not given), for which the Percent Effect in assay [1] is -2.19%; in assay [2], -5.33%; in assay [3], -0.459%; in the assay on Trypanosoma cruzi it was -4.22%; in assay [4], 3.1%; in assay [5] it was -1.61%. The Percent Effect in the assay listed under Homo sapiens is 7.62%; in [6], 0.526%; in assay [7], 2.56%; in assay [8] it was -4.98%.
Consider `Cc1nn(C)c(N(C)C)c1CNC(C)c1cccc(OC(C)C)c1` (stereo not given), for which the Percent Effect is 2.06% in assay [1]; 5.2% in [2]; 13.8% in assay [3]; -0.746% in the assay on Trypanosoma cruzi; -7.58% in assay [4]; 4.91% in [5]. Further, the Percent Effect is 15.4% in the assay filed under Homo sapiens, 3.92% in assay [6], 18.8% in assay [7] and -11.9% in [8].
Regarding `CC(C)NC(=O)CC1COC2(CCN(Cc3cccs3)CC2)C1` (stereo not given), the Percent Effect is -3.1% in assay [1]; 16.9% in [2]; -2.18% in assay [3]; -3.19% with Trypanosoma cruzi; 1.37% in [4]; 4.89% in [5]. For the same compound, the Percent Effect was -2.98% in the assay filed under Homo sapiens, 4.83% in [6], 7.5% in assay [7] and -13.3% in [8].
For the compound `CC(=O)N1CCCC1c1csc(Nc2cnccn2)n1` (stereo not given), the Percent Effect in assay [1] is 0.761%; in assay [2], 9.33%; in assay [3], -8.01%; in the assay with Trypanosoma cruzi it was -5.33%; in assay [4], 2.21%; in assay [5], 11.8%. The Percent Effect in the assay filed under Homo sapiens was 20%; in assay [6], 3.17%; in assay [7], 10%; in [8], -25.7%.
For the compound `Cc1ccn(-c2cccc(C(=O)N3CCCC(n4ccnc4C)C3)c2)n1` (stereo not given), the Percent Effect in assay [1] was -0.853%; in assay [2], 7.79%; in assay [3] it was 11.9%; in the assay on Trypanosoma cruzi, -9.7%; in assay [4] it was -3.89%; in assay [5] it was 8.42%. Also, the Percent Effect in the assay filed under Homo sapiens is 26.1%; in assay [6] it was 5.88%; in assay [7], 9.41%; in assay [8], -1.96%.
